In PubChem BioAssay AID1159580 (chemical genetic matrix, 2015):
Several values for one entry are separate records, joined by “and”; a condition that tells them apart may be missing. Equal entries are not always repeated. The whole screen tested about 5,500 compounds, of which about 2,000 (36%) were called active. Roughly 18% stayed inconclusive and do not appear here. Rule as the data show it: active = normalized growth mostly below about 0.91 (no sharp cut-off); inconclusive = no clear call, values can overlap the other calls; inactive = mostly above about 0.92. Some of the results follow.

Test: chemical genetic growth profiling, strain panel (AID 1159580);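 also: tested at 20 µM; growth read once vehicle control cultures reached saturation at 30 °C; 1 = growth at the plate median or of vehicle wells; lower values mean less growth of the strain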
Settings: S. cerevisiae deletion strains, growth OD
[1] = locus YAL013W, strain DEP1, stronger effect = lower value
[2] = locus YBR229C, strain ROT2, stronger effect = lower value
[3] = locus YDL101C, strain DUN1, stronger effect = lower value
[4] = locus YDR150W, strain NUM1, stronger effect = lower value
[5] = locus YEL061C, strain CIN8, stronger effect = lower value
[6] = locus YGR078C, strain PAC10, stronger effect = lower value
[7] = locus YHR030C, strain SLT2, stronger effect = lower value
[8] = locus YHR087W, strain rtc3, stronger effect = lower value
[9] = locus YJR043C, strain POL32, stronger effect = lower value
[10] = locus YJR075W, strain HOC1, stronger effect = lower value
[11] = locus YLR039C, strain RIC1, stronger effect = lower value
[12] = locus YLR058C, strain SHM2 (second series), stronger effect = lower value
[13] = locus YLR085C, strain ARP6, stronger effect = lower value
[14] = locus YLR262C, strain YPT6, stronger effect = lower value
[15] = locus YML094W, strain GIM5, stronger effect = lower value
[16] = locus YMR219W, strain ESC1, stronger effect = lower value
[17] = locus YMR263W, strain SAP30, stronger effect = lower value
[18] = locus YNL153C, strain GIM3, stronger effect = lower value
[19] = locus YNL298W, strain CLA4 (second series), stronger effect = lower value
[20] = locus YNL322C, strain KRE1, stronger effect = lower value
[21] = locus YNR030W, strain Alg12, stronger effect = lower value
[22] = locus YPL055C, strain LGE1, stronger effect = lower value
[23] = locus YPL241C, strain CIN2, stronger effect = lower value
[24] = locus YPR135W, strain CTF4, stronger effect = lower value

Measured: normalized growth

O=C(NCCSCc1ccco1)Nc1cc(Cl)cc(Cl)c1
0.822 (inactive) and 0.683 (active): [7]
active: [1] 0.915 | locus YDL134C, strain PPH21, stronger effect = lower value 0.724 | [11] 0.769 | locus YLR113W, strain HOG1, stronger effect = lower value 0.842 | [14] 0.759 | locus YPL256C, strain CLN2, stronger effect = lower value 0.818
inactive: locus YAR019C, strain CDC15, stronger effect = lower value 0.958 | locus YBL105C, strain PKC1, stronger effect = lower value 0.96 | locus YBR135W, strain CKS1, stronger effect = lower value 0.954 | locus YBR136W, strain MEC1, stronger effect = lower value 0.963 | locus YBR160W, strain CDC28, stronger effect = lower value 0.957 | [2] 0.976 | locus YDL017W, strain CDC7, stronger effect = lower value 0.956 | locus YDL028C, strain MPS1, stronger effect = lower value 0.966 | [3] 0.97 and 0.977 | locus YDL108W, strain KIN28, stronger effect = lower value 0.958 | locus YDL132W, strain cdc53, stronger effect = lower value 0.949 | locus YDL214C, strain PRR2, stronger effect = lower value 0.894 | locus YDR052C, strain DBF4, stronger effect = lower value 0.972 | locus YDR054C, strain cdc34, stronger effect = lower value 0.942 | [4] 0.908 | locus YDR226W, strain ADK1, stronger effect = lower value 0.965 | locus YDR477W, strain SNF1, stronger effect = lower value 0.885 | [5] 0.984 | locus YER123W, strain YCK3, stronger effect = lower value 0.842 | locus YER133W, strain GLC7, stronger effect = lower value 0.895 | locus YFL009W, strain cdc4, stronger effect = lower value 0.956 | locus YFL029C, strain CAK1, stronger effect = lower value 0.951 | locus YFR003C, strain YPI1, stronger effect = lower value 0.962 | locus YFR019W, strain FAB1, stronger effect = lower value 0.897 | locus YFR028C, strain CDC14, stronger effect = lower value 0.956 | locus YGR040W, strain KSS1, stronger effect = lower value 0.893 | locus YGR052W, strain FMP48, stronger effect = lower value 0.967 | [6] 0.957 | locus YGR092W, strain DBF2, stronger effect = lower value 0.914 | locus YHR079C, strain IRE1, stronger effect = lower value 0.853 | locus YHR082C, strain KSP1, stronger effect = lower value 0.866 | [8] 0.966 | locus YHR205W, strain SCH9, stronger effect = lower value 0.86 | locus YIL147C, strain SLN1, stronger effect = lower value 0.955 | locus YJL095W, strain BCK1, stronger effect = lower value 0.815 | locus YJL128C, strain PBS2, stronger effect = lower value 0.928 | locus YJL157C, strain FAR1, stronger effect = lower value 0.893 | locus YJR016C, strain ILV3, stronger effect = lower value 0.96 | [9] 0.932 | locus YJR066W, strain TOR1 (second series), stronger effect = lower value 0.946 | locus YJR066W, strain TOR1, stronger effect = lower value 0.824 | [10] 0.958 | locus YKL048C, strain ELM1, stronger effect = lower value 0.934 | locus YKL067W, strain YNK1, stronger effect = lower value 0.898 | locus YKL101W, strain HSL1, stronger effect = lower value 0.911 | locus YKL193C, strain SDS22, stronger effect = lower value 0.942 | locus YKL203C, strain TOR2, stronger effect = lower value 0.916 | [12] 0.953 | [13] 0.865 | locus YLR133W, strain CKI1, stronger effect = lower value 0.893 | locus YLR403W, strain SFP1, stronger effect = lower value 0.868 | locus YML070W, strain DAK1, stronger effect = lower value 0.879 | [15] 0.918 | locus YMR001C, strain CDC5, stronger effect = lower value 0.954 | locus YMR205C, strain PFK2 (second series), stronger effect = lower value 0.914 | [16] 0.976 | [17] 0.917 | locus YMR277W, strain FCP1, stronger effect = lower value 0.952 | locus YNL006W, strain LST8, stronger effect = lower value 0.951 | locus YNL020C, strain ARK1, stronger effect = lower value 0.879 | [18] 0.97 | locus YNL161W, strain CBK1, stronger effect = lower value 0.96 | locus YNL183C, strain NPR1, stronger effect = lower value 0.845 | locus YNL207W, strain RIO2, stronger effect = lower value 0.943 | locus YNL222W, strain SSU72, stronger effect = lower value 0.953 | [19] 0.879 | locus YNL307C, strain MCK1 (second series), stronger effect = lower value 0.888 | [20] 0.96 | [21] 0.897 | locus YOL078W, strain AVO1, stronger effect = lower value 0.948 | locus YOL136C, strain PFK27, stronger effect = lower value 0.853 | locus YOR061W, strain CKA2, stronger effect = lower value 0.9 | locus YOR119C, strain RIO1, stronger effect = lower value 0.954 | locus YOR231W, strain MKK1, stronger effect = lower value 0.863 | locus YOR329C, strain SCD5, stronger effect = lower value 0.956 | locus YPL031C, strain PHO85, stronger effect = lower value 0.872 | [22] 0.858 | locus YPL153C, strain RAD53, stronger effect = lower value 0.894 | locus YPL204W, strain HRR25, stronger effect = lower value 0.867 | locus YPL209C, strain IPL1, stronger effect = lower value 0.958 | [23] 0.937 | locus YPR025C, strain CCL1, stronger effect = lower value 0.952 | locus YPR106W, strain ISR1, stronger effect = lower value 0.959 | locus YPR111W, strain DBF20, stronger effect = lower value 0.957 | [24] 0.841 | strain NNK1, stronger effect = lower value 0.952 | strain TSCII, stronger effect = lower value 0.954

O=C(NCCSCc1ccco1)c1ccc(Cl)cc1
active: [7] 0.587 | [11] 1.31 [resistant] | [14] 1.19 [resistant]
inactive: [1] 0.976 | [2] 0.991 | [3] 0.976 | [4] 0.815 | [5] 0.994 | [6] 0.989 | [8] 1 | locus YJL187C, strain SWE1, stronger effect = lower value 1 | [9] 0.975 | [10] 1.05 | locus YKL190W, strain CNB1, stronger effect = lower value 1 | [12] 0.96 | [13] 1 | [15] 0.989 | [16] 0.98 | [17] 0.981 | locus YNL128W, strain TEP1, stronger effect = lower value 0.983 | [18] 0.984 | [19] 0.968 | [20] 0.988 | [21] 0.982 | [22] 0.962 | [23] 0.975 | [24] 1.02
